PubChem BioAssay AID1851 (National Center for Advancing Translational Sciences (NCATS), 2009)
The campaign covered roughly 16,000 compounds. About 2,600 (16%) were called active. Another 20% or so got no clear call; they are omitted. The list is a sample of the results. Values without a mark were called inactive. The call rests on the fitted dose curve; in most records, active means well fitted curve in the direction sought with a large enough effect; inconclusive means small, poorly fitted or top-dose-only effect, or effect the other way; inactive means no such curve, though single readings can be large or run the other way.

The compounds below were run against Cytochrome P450 2D6 (Homo sapiens) (UniProt P10635) (assay: Cytochrome panel assay with activity outcomes). Settings: recombinant CYP, pro-luciferin dealkylation, luminescence, p450-cyp2d6; series mostly up to 57.1 µM.
On the % scale 0 is the no-effect control and ±100 the full control effect.

Sequence of Cytochrome P450 2D6 (Homo sapiens) (P10635 whole entry, looked up): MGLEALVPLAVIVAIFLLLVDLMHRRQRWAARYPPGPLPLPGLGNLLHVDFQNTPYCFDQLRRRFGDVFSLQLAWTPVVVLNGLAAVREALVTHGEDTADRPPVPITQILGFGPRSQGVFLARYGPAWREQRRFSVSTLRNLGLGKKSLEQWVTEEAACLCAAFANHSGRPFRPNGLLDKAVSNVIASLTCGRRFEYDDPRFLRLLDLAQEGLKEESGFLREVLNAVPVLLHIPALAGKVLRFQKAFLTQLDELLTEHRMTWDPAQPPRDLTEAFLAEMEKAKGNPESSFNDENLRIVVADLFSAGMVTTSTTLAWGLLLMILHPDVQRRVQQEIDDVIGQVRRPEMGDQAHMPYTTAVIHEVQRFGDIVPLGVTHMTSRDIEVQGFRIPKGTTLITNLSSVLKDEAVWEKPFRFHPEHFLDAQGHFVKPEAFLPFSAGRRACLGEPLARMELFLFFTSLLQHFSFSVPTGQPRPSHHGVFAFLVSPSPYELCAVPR

Structure (SMILES)	AC50	activity, negative = inhibition
CC1CCCN(CC(O)COCC2COc3ccccc3O2)C1 (centres undefined)	2510 nM (active)	–
Cc1cc(Cl)nc2ccc(Cc3ccc4nc(Cl)cc(C)c4c3)cc12	–	-2.9% [at 11.4 µM]
Cc1ccc(S(=O)(=O)ON=C2CCN(S(=O)(=O)c3ccccc3)CC2)cc1	inactive	–
O=c1cc(CN2CCN(c3ccc(F)cc3)CC2)c2cc3c(cc2o1)CCCC3	inactive	–
Cc1sc(NC(=O)C(C)C)c(C(=O)Nc2ccccc2)c1C	inactive	–
NC1=NC2(CCCCC2)N=C(Nc2ccc(F)cc2F)N1	12600 nM (active)	–
CC(C)Oc1ccc(C(=O)Nc2ccc(NC(=O)c3ccco3)c(Cl)c2)cc1	inactive	–
Cc1cc(C)cc(N(C(=O)c2ccccn2)C(C(=O)NC2CCCCC2)c2cccs2)c1 (centres undefined)	inactive	–
O=c1cc(CSc2nnc(-c3cccnc3)n2-c2ccccc2F)nc2sccn12	inactive	–
Cc1nnc(-c2cnn(-c3ccccc3)c2N)n1Cc1ccncc1	inactive	–
CCNc1nc(Sc2ccc(C)cc2)cc(C(F)(F)F)n1	inactive	–
Cc1c(Cl)cccc1NC(=O)C[C@H]1Sc2ccccc2NC1=O	–	-12% [at 11.4 µM]
COc1ccc(CNc2ccnc(-c3ccc(C(=O)N(C)C)cc3)n2)c(OC)c1	inactive	–
Cc1cccc(-n2cccc2)c1C#N	inactive	–
Cc1[nH]c(=O)c(C(=O)/C=C/c2ccccc2F)c2c1CCCC2	inactive	–
Cn1c(/C(C#N)=C(\O)c2ccc(S(=O)(=O)N3CCCCC3)cc2)nc2ccccc21	inactive	–
Cc1cc(C)cc(-n2c(O)c(C=NC3CCS(=O)(=O)C3)c3ccccc3c2=O)c1 (centres undefined)	inactive	–
CC(C)(C)c1ccc(C(=O)NCc2ccc(Cl)cc2)cc1	inactive	–
NC(N)=NCc1cccc(I)c1	15800 nM (active)	–
COC(=O)[C@@]1(Cc2ccc(F)cc2)[C@H]2c3cc(C(=O)N4CCCC4)n(Cc4ccccn4)c3C[C@H]2CN1C(=O)c1ccccc1	inactive	–
O=C(NCC1CCCO1)C(c1cccnc1)N(C(=O)Cc1cccs1)c1cccnc1 (centres undefined)	inactive	–
CCSC1=C(C#N)C2(CCCCC2)C(C#N)=C(N)N1	15800 nM (active)	–
O=C(NC(N1CCCC1)C(Cl)(Cl)Cl)c1ccccc1 (centres undefined)	inactive	–
Cc1ccc(NC(=O)/C(=C\c2cccc([N+](=O)[O-])c2)NC(=O)c2cccs2)cc1	inactive	–
C=CCSC[C@@H]1Nc2cc(Cl)c(S(N)(=O)=O)cc2S(=O)(=O)N1	inactive	–

Structure (SMILES)	AC50	activity, negative = inhibition
NC(=O)c1nnn(Cc2cc(Cl)c(C(=O)c3ccc(Cl)cc3)c(Cl)c2)c1N	–	-20.8% [at 11.4 µM]
Cc1[nH]n(-c2ccc(S(=O)(=O)O)cc2)c(=O)c1N=Nc1ccccc1	–	16.9% [at 11.4 µM]
CN(C)c1ncc2nc(-c3ccc(F)cc3)c(=O)n(C)c2n1	inactive	–
O=C(Nc1cccc2[nH]ncc12)c1ccc(F)cc1	inactive	–
CCN(CC)Cc1c(O)ccc2c(=O)c(Oc3ccccc3OC)coc12	inactive	–
C=CCNC(=O)C1CCN(S(=O)(=O)CC)CC1	inactive	–
Cc1ccccc1C(=O)c1cccn1CC(=O)NCc1ccco1	inactive	–
O=C(O)/C=C/C(=O)Nc1ccccc1-c1ccccc1	inactive	–
Cc1ccc(NC(=S)NCCN2CCOCC2)cc1C	inactive	–
CCCN(CCc1ccccc1)[C@H]1CCc2c(O)cccc2C1	501 nM (active)	–
COCCCNC(=O)C1C2C=CC3(CN(Cc4ccc(C)cc4)C(=O)C13)O2 (centres undefined)	inactive	–
Cc1ccc(CNC(=O)Cc2csc(Nc3nc(=S)[nH]c4ccccc34)n2)cc1	inactive	–
Cc1ccc(-c2c(C#N)c(N)n(-c3ccccc3)c(=O)c2C#N)cc1	inactive	–
CCCn1c(N)[n+](CC(=O)c2ccco2)c2ccccc21	708 nM (active)	–
CC1=NN(c2ccccc2)C(=O)/C1=C\N1CC(C)OC(C)C1 (centres undefined)	inactive	–
CCCn1c(-c2ccccc2)nc2c(=O)n(C)c(=O)[nH]c21	inactive	–
COc1ccc(-c2nc3cnc(N(C)C)nc3n(CCc3ccccc3)c2=O)cc1	inactive	–
CCC(=O)Nc1cccc(NC(=O)CSc2nnnn2Cc2ccccc2)c1	inactive	–
CC1CCCC(C)N1CC(O)COCC1COc2ccccc2O1 (centres undefined)	1780 nM (active)	–
CC(Oc1ccccc1)c1ccnn1S(=O)(=O)c1ccccc1 (centres undefined)	inactive	–
COc1n[nH]c2nncnc12	inactive	–
CC(=O)c1c(C)[nH]c(C(=O)COc2ccc(C#N)cc2)c1C	inactive	–
CCOC(=O)c1c(NC(=O)Cn2cc([N+](=O)[O-])cn2)sc2c1CCC2	inactive	–
CCOC(=O)CN(c1ccccn1)S(=O)(=O)c1ccccc1	inactive	–
